Screening results: PubChem, several laboratories
PriA SSB inh = K. pneumoniae PriA-SSBct interaction inhibition; inhibition, % at 33 µM; AlphaScreen SSBct-PriA binding, biotinylated peptide; 0.6% of 430,000 active; in the data active = inhibition mostly above about 37%, no sharp cut-off; inactive = mostly below about 20%;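 also: plate controls were negative control peptide for no effect and reference peptide for full effect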
PrP 5UTR inh = suppresses PrP 5' UTR mRNA reporter expression; cell-based PrP 5' UTR mRNA reporter, plate reader; 0.35% of 340,000 active; inhibition, % (test concentration not listed); in the data active = inhibition above about 52%; also: 0 = median of the neutral control wells
Yp Topo-I inh = inhibitors of Yersinia pestis topoisomerase I; AID 504884; Y. pestis Topo-I cleavage product accumulation, plate reader; 0.064% of 360,000 active; activity, % at 10 µM; in the data active = activity above about 50%, passing the limit was not always enough; inconclusive = no clear call, values can overlap the other calls
BJeLR lethal = kills HRASV12-expressing BJeLR cells | BJeLR (HRASV12) viability, CellTiter-Glo ATP luminescence, 48 h | inhibition, % (no concentration beside the values) | 0.17% of 300,000 active; in the data active = inhibition above about 50%; inconclusive = no clear call, values can overlap the other calls
PfHsp40 yeast = restores yeast growth despite PfHsp40 toxicity; AID 504582; growth rescue, % at 12.5 µM; S. cerevisiae expressing PfHsp40, growth rescue, ATP luminescence; 0.68% of 340,000 active; in the data active = growth rescue above about 28%, passing the limit was not always enough; inconclusive = no clear call, values can overlap the other calls;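 also: yeast W303a lacking pdr1 and pdr3 grown in galactose medium; growth measured after three days at 30 °C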
PrPC surface inh = reduces human prion protein on the cell surface. P04156. cell surface PrPC, TR-FRET read-out. inhibition, % at 13.8 µM. 0.43% of 370,000 active. AID 720596; in the data active = inhibition above about 24%; also: 0% = median of the test wells and 100% = reference compound wells
Numbers without * were called inactive; u = inconclusive; x = no result shown; ! = repeats disagree. This is a sample that favours compounds with a hit; in the whole collection about 1.7% have one here.

SMILES | PriA SSB inh | PrP 5UTR inh | Yp Topo-I inh | BJeLR lethal | PfHsp40 yeast | PrPC surface inh
Cc1cccc(C2=CC(=O)CC(C)(C)C2=O)c1 | x | x | x | x | x | 2
O=C(NC(=S)N1CCCc2ccccc21)c1ccc(Cl)cc1 | 19 | -58 | 2 | x | 2 | 2
O=[N+]([O-])c1ccc(C2CCCCC2=NOCc2ccc(F)cc2)c([N+](=O)[O-])c1 (stereo not given) | 45* | x | x | x | x | x
Cc1nc(N2CCN(C(=O)c3ccco3)CC2)c2c3c(sc2n1)CC(C)CC3 (stereo not given) | 13 | -25 | 29 | 0 | 192* | 20
Cn1cc2c(n1)c(=O)n(Cc1ccc(F)cc1)c(=O)n2CC(=O)NCc1ccccc1Cl | -3 | x | x | x | x | x
O=C(CCl)N(CCCNC(=O)C(F)(F)F)c1ccc([N+](=O)[O-])cc1 | -4 | 5 | 4 | 116* | 0 | -17
O=C(CSc1ccccc1)NC1=NCCS1 | 3 | -12 | -2 | -4 | 2 | -2
CCOCC(=O)N(Cc1cnc2ccccn12)C1CC1 | 9 | x | x | x | x | x
O=C(Cc1noc2ccccc12)NCc1nn(C2CCCC2)c(=O)c2ccccc12 | 22 | x | x | x | x | x
CO[C@@](C)(CNC(=O)C(=O)Nc1ccc(OC(F)(F)F)cc1)c1ccccc1F | -1 | x | x | x | x | x
COc1ccc(C[C@H]2CN3C(=NC[C@@H]3Cc3ccc(O)cc3)N2CCNC(=O)c2ccc(C)c(Br)c2)cc1 | 42* | -8 | -13 | 11 | 3 | -3
CCc1ccc(NC(=O)CSc2ccccn2)cc1 | -11 | -71 | 15 | 5 | 62* | 7
CCNC(=O)CN(c1ccc(Oc2ccccc2)cc1)S(=O)(=O)c1ccccc1 | -5 | 0 | 44 | 5 | 60* | 4
CCOC(=O)[C@@H]1[C@H]2COc3ccccc3[C@H]2N2C(=O)N(c3ccc(C(F)(F)F)cc3)C(=O)[C@]12C | -8 | -32 | 11 | 8 | 92* | 2
CC(c1ccccc1)N1C(=O)NC(NC(=O)c2ccc(F)cc2)(C(F)(F)F)C1=O (stereo not given) | 50 | x | x | x | x | x
COc1ccc(Cc2nnc(SCC(=O)N3CCCCC3)o2)cc1 | 53* | -7 | -2 | 1 | -1 | 1
Cn1c(NC(=O)CCc2ccccc2)cc(=O)n(C)c1=O | 46* | -74 | 1 | 2 | -1 | 4
CC(C)(O)CCCC(C)(O)c1ccc(C(=O)O)cc1O (stereo not given) | -6 | -5 | 10 | -6 | 55* | -1
CCCCn1c(CNC(=O)C23CC4CC(CC(C4)C2)C3)nnc1SCc1ccc([N+](=O)[O-])cc1 | 4 | x | x | x | x | x
O=C(CSc1cccc2cccnc12)Nc1ccc(SC(F)F)cc1 | 85* | x | x | x | x | x
O=C(Cc1cccs1)N1CCC(c2nnc(C3CC3)o2)CC1 | 2 | x | x | x | x | x
CCC(=O)Nc1nnc(S(=O)(=O)N2CCCC2)s1 | 1 | -13 | 3 | 3 | -1 | -7
C=CCc1ccc(OCC(O)COc2ccc(CC=C)cc2OC)c(OC)c1 | -20 | -4 | 13 | 6 | 46* | -4
COc1ccc2nc(NC3=NCCN3)sc2c1 | -9 | -85 | -2 | 4 | 126* | 6
O=[N+]([O-])c1nn(-c2ccc3c(c2)OCCO3)n(O)c1=Nc1ccc(Cl)cc1 | 21 | 14 | 1 | 7 | 0 | -13
SMILES | PriA SSB inh | PrP 5UTR inh | Yp Topo-I inh | BJeLR lethal | PfHsp40 yeast | PrPC surface inh
CCOc1ccc(NC(=O)CSc2nnc(-c3ccccn3)n2N)cc1 | 64*! | 8 | 9 | -2 | 0 | -2
Cc1ccsc1C(=O)N1CCCC(CCC(=O)NCc2ccccc2F)C1 (stereo not given) | -2 | -25 | 1 | -3 | 37* | 6
Fc1c(Cl)ccc2cccnc12 | 33 | x | x | x | x | x
Cc1c(C(=O)Nc2ccccc2-c2ccc(=O)[nH]n2)sc2nc(-c3ccc(F)cc3)cn12 | -30 | x | x | x | x | x
CCCn1nc([N+](=O)[O-])c(C(C#N)c2nc3ccccc3s2)c(Cl)c1=O (stereo not given) | 55* | -6 | -3 | 20 | u | -50
CCOC(=O)N1CCN(C(=O)CSc2nc(N)c(NC(=O)c3ccc(OC)c(OC)c3)c(=O)[nH]2)CC1 | -22 | x | x | x | x | x
CSc1ccccc1NC(=O)C(=O)NCC[C@H](O)c1ccsc1 | -6 | x | x | x | x | x
CCN(CC)S(=O)(=O)c1ccc(NC(=O)Nc2cccc(C(F)(F)F)c2)cc1 | -5 | -25 | -3 | 2 | -2 | 43*
COc1cc(-c2nc3cnccn3c2Nc2ccc3c(c2)OCCO3)ccc1O | 22 | -7 | -3 | -2 | 0 | -3
COc1cc(NC(=O)Nc2ccccc2)c(OC)cc1NC(=O)CN1CCCCC1 | 42* | 5 | -7 | -2 | 2 | 7
CCOc1ccc(C(=O)Nc2ccc(Cc3ccncc3)cc2)cc1Br | -2 | -6 | 11 | -4 | 60* | -1
O=C(c1ccsc1)N1CCN(c2cc(-n3cncn3)ncn2)CC1 | -6 | x | x | x | x | x
COc1ccc(S(=O)(=O)Nc2ccc(C(=O)Nc3nc(-c4ccccn4)cs3)cc2)cc1 | 95* | x | x | x | x | x
COc1ccc(S(=O)(=O)NCCOc2cc(C)cc(C)c2)cc1F | -16 | x | x | x | x | x
COc1ccc(C2(CNC(=O)CCc3ccccc3F)CCOCC2)cc1 | -14 | x | x | x | x | x
